Rows were chosen to be rich in hits. Some 9.5% of all compounds tested hit in one or more screens of this group.
NPSR antag – qHTS Assay for Antagonists of the Neuropeptide S Receptor: cAMP Signal Transduction. Q6W5P4. CHO-NPSR cells, cAMP TR-FRET, antagonist mode. Potency, µM (series often up to 38.3 µM), for inactives: at the highest dose activity change, negative = inhibition, most hits filed as inhibitors. actives 1% (n = 220,000); also: nearly all actives have a fitted effect of over 50% in size
Target sequence (Q6W5P4 whole entry, looked up): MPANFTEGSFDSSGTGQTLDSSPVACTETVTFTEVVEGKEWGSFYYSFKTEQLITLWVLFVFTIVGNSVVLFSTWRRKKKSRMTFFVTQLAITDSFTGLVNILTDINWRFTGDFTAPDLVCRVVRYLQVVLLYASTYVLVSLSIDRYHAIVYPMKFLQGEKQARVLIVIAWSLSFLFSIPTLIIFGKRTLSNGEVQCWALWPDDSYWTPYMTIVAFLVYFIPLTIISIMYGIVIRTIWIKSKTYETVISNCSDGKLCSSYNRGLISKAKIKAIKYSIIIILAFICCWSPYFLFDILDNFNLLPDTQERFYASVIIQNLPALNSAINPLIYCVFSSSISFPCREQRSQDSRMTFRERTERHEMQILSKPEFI
Tau fluor counter – Counterscreen qHTS for Inhibitors of Tau Fibril Formation, Fluorescence Polarization. tau K18 P301L Alexa594 fluorescence, heparin fibrillization. actives 0.93% (n = 280,000). Potency, µM (highest dose often 57.7 µM), without a hit: at the top dose activity change, negative = decrease; also: nearly all actives have a fitted effect of over 55% in size
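Human tau K18 P301L (15 uM unlabeled, 0.24 uM Alexa 594-labeled) in 100 mM sodium acetate pH 7 with 20 uM heparin, 6 hr at 37 C. ThT 30 uM added, 1 hr ambient; Alexa 594 FP and total fluorescence read at 555/632 nm.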
HPGD inh – qHTS Assay for Inhibitors of HPGD (15-Hydroxyprostaglandin Dehydrogenase); AID 894, 2007; 15-hydroxyprostaglandin dehydrogenase [NAD(+)] (Homo sapiens), P15428; Potency, µM, inactives show at the highest dose activity change, negative = inhibition, usual class: inhibitors; actives 4.3% (n = 150,000); purified HPGD, NADH fluorescence kinetic, PGE2 substrate; active = well fitted inhibition curve with a large enough effect, not every such curve was filed as active; inconclusive = small, poorly fitted or top-dose-only effect, or another doubt; inactive = no such curve, though single readings can be large or run the other way
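20 nM HPGD preincubated 15 min at room temperature with compound in 50 mM Tris-HCl pH 8, 0.01% Tween 20. Started with 1 mM NAD+ and 30 uM prostaglandin E2; NADH fluorescence (360/450 nm) read 5 times over 30-s intervals, last minus first.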
ALDH1A1 inh – qHTS Assay for Inhibitors of Aldehyde Dehydrogenase 1 (ALDH1A1) | Aldehyde dehydrogenase 1A1 (Homo sapiens), P00352 | Purified ALDH1A1, NADH fluorescence, propionaldehyde substrate | Potency, µM (highest dose often 75.3 µM), for the others: top-dose activity, negative = inhibition, hits mostly inhibitors | actives 7.3% (n = 220,000); active = well fitted inhibition curve with a large enough effect, not every such curve was filed as active; inconclusive = small, poorly fitted or top-dose-only effect, or another doubt; inactive = no such curve, though single readings can be large or run the other way;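 also: plate controls were no enzyme wells and a reference inhibitor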
Tau fibril ThT – qHTS for Inhibitors of Tau Fibril Formation, Thioflavin T Binding; Microtubule-associated protein tau (Homo sapiens), P10636; recombinant tau K18 P301L (four-repeat tau fragment), heparin-induced fibrillization, ThT fluorescence; Potency, µM (series often up to 57.4 µM), for inactives: at the highest dose activity, negative = inhibition, actives largely listed as inhibitors; actives 2.1% (n = 270,000); also: nearly all actives have a fitted effect of over 55% in size
Target sequence (P10636 561-689 P618L limits assumed): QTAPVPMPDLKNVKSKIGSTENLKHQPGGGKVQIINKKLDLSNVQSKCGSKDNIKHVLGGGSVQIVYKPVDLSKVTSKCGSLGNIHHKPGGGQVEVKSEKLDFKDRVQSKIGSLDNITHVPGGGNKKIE
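Tau K18 P301L fragment (15 uM unlabeled plus 0.24 uM Alexa 594-labeled) in 100 mM sodium acetate pH 7 with compound, fibrillization induced by 20 uM heparin for 6 hr at 37 C. Thioflavin T (30 uM) added, fluorescence read after 1 hr (ex 450, em 510 nm).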
Tau fibril FP – qHTS for Inhibitors of Tau Fibril Formation, Fluorescence Polarization; AID 1468, 2008; actives 0.39% (n = 280,000); Microtubule-associated protein tau (Homo sapiens), P10636; K18 P301L tau heparin fibrillization, Alexa594 FP, 6 h; Potency, µM (highest dose often 57.7 µM), for inactives: top-dose activity, negative = inhibition, hits mostly inhibitors; also: nearly all actives have a fitted effect of over 55% in size
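Compound effects on tau fibrillization are measured by Alexa 594 fluorescence polarization (ex 555, em 632 nm). K18 P301L tau is used at 15 uM with 0.24 uM labeled tracer, and 20 uM heparin induces aggregation over 6 hr at 37 C.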
An asterisk follows results filed as active; [ ] = dose if it differs, or a comment. Unless noted, calls follow the shape of the dose curve; as a rule, active = well fitted curve in the direction sought with a large enough effect; inconclusive = small, poorly fitted or top-dose-only effect, or another doubt; inactive = no such curve, though single readings can be large; an effect the other way counts as inactive or inconclusive. Unless noted, % is scaled to controls: 0 for no effect and ±100 for the full control effect; potency is read from the fitted curve at half-maximal effect.

COc1ccc(C(=O)Nc2ccc(N3CCN(C)CC3)cc2)cc1[N+](=O)[O-] was read as NPSR antag -7%, Tau fluor counter -1%, ALDH1A1 inh inconclusive, Tau fibril ThT -13% and Tau fibril FP 13%.
`CC1CN(C2=NC(=O)/C(=C/c3ccncc3)S2)CC(C)O1` (stereo unspecified) gave NPSR antag -13%, Tau fluor counter 4%, Tau fibril ThT -2% and Tau fibril FP -3%.
CN(C)c1ccc(C(=O)Nc2ccc(O)c3c(=O)cc(-c4ccccc4Cl)oc23)cc1 was read as NPSR antag -12%, Tau fluor counter -18%, Tau fibril ThT -13% and Tau fibril FP 8%.
CN1CC[C@@]2(CCCN(S(=O)(=O)c3ccccc3)C2)C1 was read as HPGD inh -10% and ALDH1A1 inh -15%.
Screening O=C(NNC(=O)c1c(F)cccc1F)c1ccccc1-n1cccc1 returned NPSR antag 10%, Tau fluor counter -1%, ALDH1A1 inh 7%, Tau fibril ThT -7% and Tau fibril FP -1%.
For Cc1ccc(OCC(=O)Nc2ccc3nc(SCC(=O)N(C)c4ccccc4)sc3c2)cc1 the results were Tau fluor counter inconclusive, Tau fibril ThT -3% and Tau fibril FP -6%.
`CCOC(=O)N1CCN(C(=O)Nc2sc3nc4n(c(=O)c3c2C)CCC(C)CC4)CC1` (stereo unspecified) gave NPSR antag -31%[46.1 µM], Tau fluor counter -21%, HPGD inh -22%, ALDH1A1 inh 13µM*, Tau fibril ThT inconclusive and Tau fibril FP 11%.
`CCCCN1C(=S)SC(C)(C)C1/[N+]([O-])=C/c1cccnc1` (stereo unspecified) gave NPSR antag -8%[46.1 µM], Tau fluor counter 2%, HPGD inh 0%, ALDH1A1 inh 11%, Tau fibril ThT 5% and Tau fibril FP -2%.
For O=C(O)C1CC=CCC1C(=O)Nc1ccc(Oc2ccc(Cl)cc2)cc1 (stereo unspecified) the results were NPSR antag -18%, Tau fluor counter -1%, HPGD inh -11%, ALDH1A1 inh 1.4µM*, Tau fibril ThT -5% and Tau fibril FP 13%.
CCC(=O)N1CCc2cc(S(=O)(=O)CCC(=O)N3CCc4ccccc4C3)ccc21 was read as NPSR antag -9%[46.1 µM], Tau fluor counter -3%, HPGD inh -3%, ALDH1A1 inh 13µM*, Tau fibril ThT 2% and Tau fibril FP 8%.
Screening CCCn1c2ccccc2c2nc3ccccc3nc21 returned NPSR antag -9%[46.1 µM], Tau fluor counter -11%, HPGD inh -5%, ALDH1A1 inh -11%, Tau fibril ThT inconclusive and Tau fibril FP -1%.
Screening CN1CCN(C(=O)c2cnn3c(C(F)(F)F)cc(-c4ccc5c(c4)OCO5)nc23)CC1 returned NPSR antag -2%[46.1 µM], Tau fluor counter 0%, HPGD inh 25µM*, ALDH1A1 inh inconclusive, Tau fibril ThT -11% and Tau fibril FP 2%.
`CC1(C)OC(=O)N(c2ccccc2)C12C=Cc1cc(Br)ccc1O2` (stereo unspecified) gave NPSR antag inconclusive, Tau fluor counter -4%, HPGD inh -2%, ALDH1A1 inh 5%, Tau fibril ThT -7% and Tau fibril FP 0%.
COc1ccc(Cc2nnc(N/N=C/c3ccc(O)cc3O)[nH]c2=O)cc1OC was read as NPSR antag 10%, Tau fluor counter 7%, HPGD inh 32µM*, ALDH1A1 inh -7%, Tau fibril ThT 8% and Tau fibril FP 1%.
O=[N+]([O-])c1ccc(N=NNc2ccccc2)cc1 was read as NPSR antag -34%, Tau fluor counter 14µM*[quencher], ALDH1A1 inh inconclusive, Tau fibril ThT 8.9µM* and Tau fibril FP 2%.
O=C1CC(c2ccco2)Cc2nc(Nc3ccc(F)cc3)ncc21 (stereo unspecified) was read as NPSR antag -15%[46.1 µM], Tau fluor counter -29%, HPGD inh -18%, ALDH1A1 inh 10µM*, Tau fibril ThT inconclusive and Tau fibril FP -6%.

Screening data: PubChem BioAssay, National Center for Advancing Translational Sciences (NCATS)
